# According to the antibiotic and cytotoxicity screens of Wong et al. (2023):
# About 1,500 (3.8%) of roughly 39,000 compounds were called active. The list comes from a sample in which actives are over-represented; it also holds similar structures and randomly drawn compounds.
# System: HSkMC (human skeletal muscle cells)
# Assay: cytotoxicity call (relative viability < 0.9)
# Details: 10 µM
row,Compound,cytotoxicity call
1,CCOC(=O)c1c(CN2CCN(c3ccccc3C)CC2)n(-c2ccccc2)c2cc(Br)c(O)cc12,active
2,Cn1c(=O)[nH]c(=O)c2c1nc(N1CCN(CCO)CC1)n2CC(=O)c1ccccc1,inactive
3,Cc1ccc(S(=O)(=O)N(C)C[C@H]2Oc3ccc(NC(=O)Nc4ccc(C(F)(F)F)cc4)cc3CC(=O)N([C@@H](C)CO)C[C@H]2C)cc1,active
4,COc1ccc(NC(=O)Nc2ccc3c(c2)CC(=O)N([C@H](C)CO)C[C@@H](C)[C@@H](CN(C)Cc2ccc(Cl)c(Cl)c2)O3)cc1,active
5,COc1ccc(NC(=O)Nc2ccc3c(c2)CC(=O)N([C@H](C)CO)C[C@H](C)[C@H](CN(C)Cc2ccc(-c4ccccc4)cc2)O3)cc1,inactive
6,COc1ccc(CN(C)C[C@H]2OCCCC[C@@H](C)Oc3ccc(NS(=O)(=O)c4ccc(OC)cc4)cc3C(=O)N([C@H](C)CO)C[C@H]2C)cc1,inactive
7,COc1ccc2c3c(n(c2c1)C)[C@H](CO)N(C[C@]13CCN(CC1)C(=O)CN1CCOCC1)C(=O)Nc1ccc(cc1)F,inactive
8,C[C@@H]1CN([C@@H](C)CO)C(=O)c2c(c3ccccc3n2C)-c2ccccc2CO[C@H]1CN(C)Cc1cccc(C(F)(F)F)c1,inactive
9,C[C@@H]1CN([C@H](C)CO)C(=O)c2cc(NC(=O)Nc3ccc(F)cc3)ccc2O[C@@H]1CN(C)Cc1ccc(C(F)(F)F)cc1,inactive
10,C[C@@H]1CCCCO[C@H](CN(C)C(=O)CCC(F)(F)F)[C@H](C)CN([C@@H](C)CO)C(=O)c2cc(NS(=O)(=O)c3cccs3)ccc2O1,inactive
11,C[C@@H]1CN([C@H](C)CO)C(=O)c2cc(NS(=O)(=O)c3ccc(F)cc3)ccc2O[C@@H](C)CCCCO[C@H]1CN(C)Cc1ccc(Cl)c(Cl)c1,inactive
12,C[C@@H]1CN([C@H](C)CO)C(=O)c2cc(NS(C)(=O)=O)ccc2O[C@@H]1CN(C)C(=O)Nc1ccc(C(F)(F)F)cc1,inactive
13,C[C@@H]1CN([C@H](C)CO)C(=O)c2cc(NS(=O)(=O)c3cccs3)ccc2O[C@@H](C)CCCCO[C@@H]1CN(C)S(C)(=O)=O,inactive
14,C[C@H](CO)N1C[C@H](C)[C@@H](CN(C)S(=O)(=O)c2ccc(Cl)cc2)OCCCC[C@H](C)Oc2ccc(NC(=O)c3ccccc3)cc2C1=O,inactive
15,C[C@H](CO)N1C[C@H](C)[C@@H](CN(C)Cc2ccc(C(F)(F)F)cc2)Oc2ccc(NC(=O)Nc3ccccc3)cc2C1=O,inactive
16,COC(=O)C1=C(C)NC(C)=C(C(=O)OCCN(C)Cc2ccccc2)C1c1cccc([N+](=O)[O-])c1.Cl (stereo not given),inactive
17,C[C@H]1CN([C@@H](C)CO)C(=O)c2cc(NC(=O)Nc3cccc4ccccc34)ccc2O[C@@H]1CN(C)S(=O)(=O)c1cccs1,inactive
18,COc1ccc(S(=O)(=O)N(C)C[C@@H]2OCCCC[C@@H](C)Oc3ccc(NC(=O)Nc4ccccc4)cc3C(=O)N([C@H](C)CO)C[C@H]2C)cc1,inactive
19,C[C@](N)(Cc1ccc(O)c(O)c1)C(=O)O,inactive

row,Compound,cytotoxicity call
1,C[C@@H]1CN([C@H](C)CO)C(=O)c2cc(NC(=O)Nc3cccc4ccccc34)ccc2O[C@H]1CN(C)Cc1ccccc1,inactive
2,COc1ccc(S(=O)(=O)N(C)C[C@H]2Oc3ccc(NC(=O)Cc4ccccc4)cc3C(=O)N([C@@H](C)CO)C[C@@H]2C)cc1,inactive
3,COc1cnc(SC)n(C)c1=O,inactive
4,C[C@H]1CCCCO[C@H](CN(C)S(=O)(=O)c2cccs2)[C@@H](C)CN([C@@H](C)CO)C(=O)c2cc(NC(=O)Nc3cccc4ccccc34)ccc2O1,inactive
5,O=C(C[C@@H]1CC[C@@H]2[C@H](COC[C@@H](O)CN2S(=O)(=O)c2ccc(Cl)cc2)O1)NCC1CCCCC1,inactive
6,CC1=CC(=O)c2ccccc2C1=O,inactive
7,C[C@@H]1CN([C@H](C)CO)C(=O)Cc2cc(NS(=O)(=O)c3cccs3)ccc2O[C@H]1CN(C)Cc1ccc(Cl)c(Cl)c1,active
8,CNc1cccc(CN)c1,inactive
9,CCS(=O)(=O)Nc1ccc2c(c1)C(=O)N(C)[C@H]1CC[C@H](CC(=O)N3CCN(C)CC3)O[C@@H]1CO2,inactive
10,C[C@@H]1CN([C@H](C)CO)S(=O)(=O)c2ccc(-c3ccc(C(=O)N(C)C)cc3)cc2O[C@@H]1CN(C)C(=O)C1CC1,inactive
11,C[C@@H]1CN([C@H](C)CO)C(=O)Cc2cc(NC(=O)Nc3ccc(F)cc3)ccc2O[C@H]1CN(C)Cc1ccc(Cl)c(Cl)c1,active
12,C[C@@H]1CN([C@H](C)CO)C(=O)c2cc(NC(=O)Nc3ccc(C(F)(F)F)cc3)ccc2O[C@@H](C)CCCCO[C@H]1CN(C)Cc1ccc(C(=O)O)cc1,inactive
13,CCCC#Cc1cnc2c(c1)C(=O)N([C@H](C)CO)C[C@@H](C)[C@@H](CN(C)S(=O)(=O)c1cn(C)cn1)O2,inactive
14,CN1CCN(C(=O)C[C@@H]2CC[C@H](NC(=O)Cc3ccccn3)[C@@H](CO)O2)CC1,inactive
15,C[C@@H]1CN([C@@H](C)CO)C(=O)c2cccc(NC(=O)Nc3ccc4c(c3)OCO4)c2O[C@H]1CN(C)Cc1ccc(C(F)(F)F)cc1,active
16,C=CC[C@@H](CC(=O)N(CCO)Cc1ccccc1)C(=O)NC[C@@H](OC(=O)[C@@H](CC=C)Cc1ccc(F)cc1)c1ccccc1,inactive
17,CC(C)NC(=O)Nc1ccc2c(c1)CC(=O)N([C@H](C)CO)C[C@@H](C)[C@H](CN(C)S(=O)(=O)c1ccc(Cl)cc1)O2,inactive
18,O=C(NC1CCN(CCCCC2(C(=O)NCC(F)(F)F)c3ccccc3-c3ccccc32)CC1)c1ccccc1-c1ccc(C(F)(F)F)cc1,active
19,C[C@@H]1CN([C@@H](C)CO)C(=O)Cc2cc(NS(=O)(=O)c3ccc(Cl)cc3)ccc2O[C@@H]1CN(C)Cc1ccc(Oc2ccccc2)cc1,active
